The list is not random: actives were taken first. Their share in the collection is about 19%.
HT1080NT lethal: kills 2HG-producing HT-1080-NT fibrosarcoma cells; AID 686970; actives 1.6% (n = 360,000); HT-1080-NT fibrosarcoma viability, CellTiter-Glo ATP luminescence, 48 h; Potency, µM (titrated, usually from 46.1 µM), without a hit: top-dose activity, negative = less viability, usual class: cytotoxic;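 note: NT is the 2HG producing partner of a matched IDH1 knockdown line; potency is the fitted concentration of half-maximal effect; 0% = DMSO-treated cells and -100% = media-only wells without cells; nearly all actives have a fitted effect of over 55% in size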
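Viability of the 2HG-overproducing fibrosarcoma line after 48 hours of compound exposure at 37 degrees C was determined by luminescence with CellTiter-Glo, and concentration-effect curves were then fitted and categorized.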
HT1080 IDH1KD tx: kills HT-1080 cells with IDH1 knockdown. HT-1080 IDH1 knockdown viability, ATP luminescence, 48 h. Potency, µM (series often up to 46.1 µM), for inactives: at the top dose activity, negative = toxicity, hits mostly cytotoxic. actives 2% (n = 360,000);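 note: potency is the fitted concentration of half-maximal effect; 0% = DMSO wells and -100% = cell-free medium wells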
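In this qHTS, HT-1080 cells depleted of IDH1 are exposed for 48 h at 37 °C to compound titrations. Toxicity is scored from CellTiter-Glo luminescence, with DMSO as full viability and medium alone as none.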
DT40 TDP1 CPT: growth inhibition of DT40 Tdp1-/-;hTDP1 cells with camptothecin (screen for TDP1 inhibitors); Potency, µM (titrated, usually from 46.2 µM), for inactives: at the top dose activity change, negative = growth inhibition, most hits filed as inhibitors; actives 12% (n = 420,000); chicken DT40 Tdp1-/-;hTDP1 cells + 20 nM CPT, ATP luminescence, 48 h; note: potency is the fitted concentration of half-maximal effect; nearly all actives have a fitted effect of over 55% in size
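Cell growth measured by CellTiter-Glo luminescence after a minimum 48 h, 37 C compound exposure with 20 nM CPT in Tdp1-knockout DT40 cells stably expressing hTDP1, seeded 400/well; qHTS titration format.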
IL-1B inflam inh: inhibitors of inflammasome signaling (IL-1 beta secretion); THP-1 LPS/ATP IL-1B secretion, AlphaLISA, 16 h; stronger effect = lower value; activity change, % at 57.5 µM; actives 4.7% (n = 360,000); AID 743279; in the data active = activity change below about -50%; inconclusive = mostly about -30% to -49%
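Secreted IL-1B measured by AlphaLISA bead assay after 16 h compound exposure of THP-1 cells; compounds (final up to 57.5 uM) added 1 h before LPS (250 ng/mL) and ATP (1.25 mM) stimulation; lower signal means less secretion.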
TDP1 cell noCPT: qHTS for Inhibitors of human tyrosyl-DNA phosphodiesterase 1 (TDP1): qHTS in cells in absence of CPT. actives 15% (n = 420,000). DT40 Tdp1-/- hTDP1 cells, no CPT, ATP luminescence, 48 h. Potency, µM (doses to about 46.2 µM), without a hit: at the top dose activity change, negative = growth inhibition, actives largely listed as inhibitors. AID 686978, 2013; note: potency is the fitted concentration of half-maximal effect; nearly all actives have a fitted effect of over 55% in size
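Luminescent ATP content (CellTiter-Glo) served as the growth readout. Knockout chicken DT40 cells expressing human TDP1 were exposed to compounds without camptothecin for a minimum 48 hr at 37 °C.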
Starred values were filed as active, the others as inactive; ? = inconclusive; . = not tested or not shown; ! = repeats disagree; [ ] = dose if it differs, or a comment. Unless noted, calls come from the whole dose curve; as a rule, active = well fitted curve in the direction sought with a large enough effect; inconclusive = small, poorly fitted or top-dose-only effect, or another doubt; inactive = no such curve, though single readings can be large; an effect the other way counts as inactive or inconclusive. Unless noted, % is set by controls: 0 for no effect and ±100 for the full control effect.

SMILES	HT1080NT lethal	HT1080 IDH1KD tx	DT40 TDP1 CPT	IL-1B inflam inh	TDP1 cell noCPT
O=C(CN1CCN(c2ccccc2Cl)CC1)NC1CCCc2ccccc21 (configuration not stated)	0%	0%	?	-59*	?
CCCCn1c2ccc(F)cc2c2nnc(SCCN3CCOCC3)nc21	?	?	?	-22	29µM*
CCOc1ccc(-c2nc(SCC(=O)Nc3cc(F)ccc3F)n3[nH]c(=O)cc3n2)cc1	.	.	-4%	.	-12%
O=C(c1ccccc1)c1ccc(OCC(O)CNC2CCCc3ccccc32)cc1 (configuration not stated)	-2%	-1%	16µM*	17	?
O=C(CSc1cccc2cccnc12)N/N=C/c1ccc(O)cc1	-8%	-17%	?	-6	?
Oc1ccccc1-c1cc(-c2ccc(F)cc2)n[nH]1	?	18µM*	?	18	15µM*
Cc1nn(C)c2c1c(C(F)(F)F)cc(=O)n2CC(=O)NC(C)(C)C	.	.	-3%	.	-16%
Cc1ccc(NC(=O)c2ccc(OCC3CCCO3)cc2)cc1Cl (configuration not stated)	-2%	-12%	?	14	?
Cc1cccc(C)c1OCC(=O)N/N=C/c1ccc2c(c1)OCO2	15µM*	?	2.9µM*	43	3.7µM*
Cc1cccc2cc(CN(CCCO)C(=O)Nc3cccc(Cl)c3)c(=O)[nH]c12	-19%	-30%	23µM*	-25	21µM*
Cc1ccc(Cl)cc1NC(=O)CN1CCOCC1	18%	1%	7%	-8	-17%
O=C(CCNC(=O)c1ccccc1Cl)Nc1nccs1	15%	27%	8%	-5	-2%
O=C(Cc1ccc(Cl)cc1)Nc1cccc(S(=O)(=O)N2CCCCC2)c1	0%	-10%	?	-12	21µM*
O=C(CN1C(=O)NC2(CCCC2)C1=O)N1CCCSC1=Nc1ccccc1	-23%	?	-19%	12	-13%
COc1ccc(CN(C(=O)Cn2nnc(-c3ccc(C)o3)n2)C(C(=O)NCC2CCCO2)c2ccco2)cc1 (configuration not stated)	2%	-15%	-28%	-8	?
Brc1ccc(-c2nc3ccc(Br)cn3c2Cc2ccccc2)cc1	?	?	?	-16	21µM*
CC(C)(C)C(=O)Nc1cc(NC(=O)C(C)(C)C)cc(C(=O)NNC(=O)c2ccncc2)c1	-20%	0%	-17%	?	16%
Cc1ccc(CSC2=NS(=O)(=O)c3ccccc32)cc1	.	.	8.9µM*	.	11µM*
Cc1ccc(NCC(O)C(O)C(O)CO)c(N=Nc2ccccc2)c1C (configuration not stated)	28%	0%	1%	-12	-13%
CN1CCN(c2ccc(NC(=S)NC(=O)c3cccc4ccccc34)cc2)CC1	?	-7%	23µM*	-100*	12µM*
COc1ccccc1CNC(=O)[C@@H]1CCCN1S(=O)(=O)c1ccccc1F	23%	12%	8%	4	-6%
COCCCNC(=S)Nc1ccc2nc3n(c(=O)c2c1)CCCCC3	1%	-1%	-13%	32	-2%
Cc1nc(NC(=O)CN2CC(C)OC(C)C2)sc1C(=O)N(C)C (configuration not stated)	20%	0%	32%	10	-30%
C[C@H](O)C#Cc1cnc2c(c1)C(=O)N([C@H](C)CO)C[C@@H](C)[C@H](CN(C)C(=O)Nc1ccc(C(F)(F)F)cc1)O2	-3%	12%	12µM*	?	7.3µM*
COc1ccc(CN(C)C(=O)c2ccc3c(=O)n4c(nc3c2)CCC4)cc1	20%	8%	6%	22	-1%
Cc1ccc(-n2ncc3c(NCCCN4CCOCC4)ncnc32)cc1Cl	.	.	?	.	-14%
C=CCOc1ccc(C2N3CC4(CC)CN2CC(CC)(C3)C4=O)cc1 (configuration not stated)	25%	24%	?	-10	?
CC1=C(C(=O)OCc2ccc3c(c2)OCO3)C(c2cccc([N+](=O)[O-])c2)NC(=O)N1 (configuration not stated)	-22%	-2%	?	-10	?
